Measurements: ChEMBL document CHEMBL3988442, “University of Dundee, Small-Polar-MMV Screening Library” (2021)

molecular target: Shiga toxin 2 (Escherichia coli O157:H7) (UniProt P09385+P09386); assay: E. coli 0.157:H7 Shiga Toxin SOP - stx2 screening assay; format: functional; set-up: scale not given: direction of the effect not stated beside the values; settings: 30 µM

Row | Compound | Percent Effect [%]
1 | CN1C(=O)C[C@@H]2[C@@H]1CCN2C(=O)c1ccc[nH]1 | -6.89
2 | CN(C)C(=O)NC1COC2(CCN(C(=O)Nc3ccccc3)CC2)C1 (stereo not given) | -15.4
3 | Cc1nnc(N2C[C@H](C(=O)NCC3CC3)[C@@H]3CCO[C@@H]3C2)s1 | -6.05
4 | Cc1nn(C(C)C)c(C)c1NC(=O)c1ccncc1 | -15.8
5 | Cc1cc(C)n(-c2ccc(CNCc3ccc(OC(C)C)cc3)cn2)n1 | 29.5
6 | CN(C)c1ncccc1CNC(=O)N1CCCC1c1ccsc1 (stereo not given) | 5.76
7 | CCc1nnc2n1CCN(Cc1csc(-c3ccc(C)o3)n1)C2 | -33.1
8 | COc1cccc2c1OCC(C(=O)N1CCN(S(C)(=O)=O)CC1)C2 (stereo not given) | 14.3
9 | O=C(c1cnco1)N1C[C@@H]2CC[C@H](Oc3cccc(F)c3)[C@@H]2C1 | -73.9
10 | COCCC(=O)N1CCC2(COCc3cnc(-c4ccccc4)nc32)C1 (stereo not given) | -3.09
11 | Cc1cc(C(=O)N2CCCC2Cn2nc(C)cc2C)on1 (stereo not given) | 20
12 | Cc1nn(C)cc1CCC(=O)N1CCCC(n2cncn2)C1 (stereo not given) | 12.3
13 | O=c1cc(Cn2cncn2)nc2n1CCCN(CC1CC1)C2 | -0.568
14 | CNC(=O)C1(CCCc2cccnc2)CCCCN1 (stereo not given) | 0.867
15 | Cn1c(Cn2ccnc2)nnc1C1CCN(C(=O)C2(C)CC2)CC1 | -12.1
16 | CN(C)C(=O)CN1C[C@@H]2CC[C@H](C1)N(C(=O)CCn1cncn1)C2 | -6.26
17 | CC(C)n1ccc(-c2cc(C(=O)N3CCCC3)c3ccccn23)n1 | -41.4
18 | CC(=O)N1CCN(C(=O)CN2CCc3c(ncn3C3CC3)C2)CC1 | -27.5
19 | COC(=O)c1ccc(C2CC(=O)Oc3cc(C)[nH]c(=O)c32)cc1 (stereo not given) | -8.85
20 | Cc1cc(C)n(CC2CCCN2C(=O)CCCNc2ncccn2)n1 (stereo not given) | 26.1

Row | Compound | Percent Effect [%]
21 | Cc1noc(C)c1CN1CCN(Cc2ccncc2)c2ncccc2C1 | 8.32
22 | CCc1cc(C)c(C(=O)N2CCCC2CC(=O)c2cnn(C)c2)o1 (stereo not given) | 19.9
23 | CC(C)c1nc(CCNC(=O)NCc2ccnc(N(C)C)c2)cs1 | -13.1
24 | COc1ccc(C(O)CNc2c(C#N)c(=O)n(C)c(=O)n2C)cc1 (stereo not given) | -4.88
25 | CCn1ccnc1CN1CCN(Cc2ccccn2)CC1C (stereo not given) | -13.6
26 | COCCc1noc(CN2CCc3nn(C(C)C)c(=O)cc3C2)n1 | 19.6
27 | CCn1ccnc1CN1CCN(CC(O)c2ccccc2)CC1 (stereo not given) | -31
28 | COc1ccccc1C(=O)N1CCCC1Cn1cc(C)cn1 (stereo not given) | 26.5
29 | Cc1n[nH]c(C)c1C1CCCN1C(=O)NCCSC(C)(C)C (stereo not given) | -9.79
30 | CNc1cc2c(nn1)CCN(C(=O)c1ccc(-n3nccc3C)cc1)C2 | 26.8
31 | O=C1C(NCc2nnc3n2CCCC3)CCN1CC(F)(F)F (stereo not given) | 1.91
32 | COc1cccc(S(=O)(=O)NC2CNC(=O)C2)c1 (stereo not given) | 3.09
33 | Cc1ccc2c(n1)N(C)CCN(C(=O)C1CC1)C2 | -13.9
34 | Cn1cc(-c2nc(CNCCn3cccn3)cs2)cn1 | -121
35 | CCC(=O)N1CCC2(CC1)c1nc[nH]c1CCN2S(C)(=O)=O | 14.6
36 | Cc1cnn(C2CCCN(C(=O)c3cc(C)sc3C)C2)c1 (stereo not given) | -24.8
37 | O=C(c1ccnnc1)N1CCN2C[C@H](Oc3cccc(F)c3)C[C@H]2C1 | -1.95
38 | O=C1CC(NCc2ccncc2)CN1Cc1cccc(F)c1 (stereo not given) | -1.08
39 | Fc1cnc(N2CCOCC3(CCCN(c4nncs4)C3)C2)nc1 (stereo not given) | 6.61
40 | COc1c(CNC2CCCc3ccccc32)c(C)nn1C (stereo not given) | 13.6
